This passage reports Potency and activity change, negative = inhibition results from PubChem BioAssay AID2158 (National Center for Advancing Translational Sciences (NCATS), 2009).

“And” between values parts separate entries of the source, which are not always exact repeats. Identical values can stand only once. Results filed as inconclusive are left out. The source made the active and inactive calls. The call rests on the fitted dose curve; in most records, active means well fitted inhibition curve with a large enough effect; inconclusive means small, poorly fitted or top-dose-only effect; inactive means no such curve, though single readings can be large or run the other way.
Potency means the concentration at half of the fitted maximal effect.

In this experiment the target is Cruzipain (Trypanosoma cruzi) (UniProt P25779). In words: Confirmation qHTS Assay for Inhibitors of Cruzain. Further: nearly all actives have a fitted effect of over 40% in size.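 On activity change, negative = inhibition: plate controls were uninhibited enzyme control for no effect and buffer wells lacking enzyme for full effect.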 To be noted: purified cruzain, Z-FR-AMC fluorescence, 0.01% Triton. An outline of the steps: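 Purified cruzain, 1.5 nM, pre-incubated 15 min at room temperature with compound in 100 mM sodium acetate pH 5.5, 5 mM DTT, 0.01% Triton X-100. Then 2 uM Z-FR-AMC added; AMC fluorescence (ex 360/em 450 nm) increase over 60 s gave reaction progress.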
Sequence of Cruzipain (Trypanosoma cruzi) (P25779 123-467 limits assumed): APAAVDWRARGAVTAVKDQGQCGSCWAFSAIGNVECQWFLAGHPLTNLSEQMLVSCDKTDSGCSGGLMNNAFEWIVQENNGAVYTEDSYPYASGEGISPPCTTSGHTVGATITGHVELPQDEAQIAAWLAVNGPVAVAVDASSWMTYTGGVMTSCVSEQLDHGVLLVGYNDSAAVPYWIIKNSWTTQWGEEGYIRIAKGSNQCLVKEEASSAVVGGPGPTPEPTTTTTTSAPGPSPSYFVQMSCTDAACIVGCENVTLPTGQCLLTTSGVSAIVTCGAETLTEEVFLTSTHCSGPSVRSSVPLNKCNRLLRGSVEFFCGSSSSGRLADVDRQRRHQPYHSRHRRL
Background: Quantitative high-throughput screening tests each substance at several concentrations.
As to `Cc1ccc(S(=O)(=O)N[C@@H](Cc2ccccc2)C(=O)CCl)cc1`, the Potency is 14.1 µM (active) and 28.2 µM (active).
For `NC(=S)n1[nH]c(-c2ccc([N+](=O)[O-])cc2)c(N=Nc2ccc(O)cc2)c1=O`, the activity change, negative = inhibition is -8% (inactive).
For `O=C(CNC(=O)c1ccccc1)OC(C(=O)Nc1ccc2c(c1)OCO2)c1ccccc1` (centres undefined), the Potency was 8.91 µM (active).
Still for that read-out and setting: as for `N#Cc1ccc(C(=O)NCC(=O)OC(C(=O)Nc2cc(C(F)(F)F)ccc2Cl)c2ccccc2)cc1` (centres undefined), the figure is 12.6 µM (active); as for `O=C(NCCO)c1ccc2nc(-c3ccco3)c(-c3ccco3)nc2c1`, 14.1 µM (active).
Consider `O=C(NCc1nnc(-c2nc3ccccc3[nH]2)o1)C1CCCCC1`, for which the activity change, negative = inhibition was -3.39% (inactive).
As for `COc1ccc(/C=C/C(=O)Nc2ccc(-n3nncc3-c3ccccc3)cc2)cc1OC`, the Potency is 14.1 µM (active).
The same measure, in the same setting: as for `N#Cc1nc(NCCCO)nc(Nc2ccccc2)n1`, the figure is 2.24 µM (active); as for `N#Cc1nc(NCC2CC2)nc(Nc2ccccc2)n1`, 0.891 µM (active).
Regarding `Clc1ccc(-c2nn3c(-c4cc(-c5ccccc5)n[nH]4)nnc3s2)cc1`, the activity change, negative = inhibition is -13.4% (inactive).
With `O=C(CNC(=O)C1CCCCC1)OCC(=O)c1ccc2c(c1)CCC2`, the Potency was 6.31 µM (active).
Turning to `CCc1ccc2[nH]c(=O)c(CN(Cc3cccnc3)Cc3nnnn3Cc3ccccc3)cc2c1`, the activity change, negative = inhibition is -20.9% (inactive).
For the compound `O=C(CNC(=O)C1CCCCC1)OCC(=O)c1cccc(Cl)c1`, the Potency was 2.82 µM (active).
For the compound `COc1ccc(NS(=O)(=O)c2cc(NC(=O)/C=C/c3ccccc3OC)ccc2N2CCCCC2)cc1`, the activity change, negative = inhibition was 2.33% (inactive).
As to `COc1ccc(-c2cnnn2-c2ccc(NC(=O)/C=C/c3ccc(OC)c(OC)c3)cc2)cc1`, the Potency was 15.8 µM (active).
On to `O=C(NCCc1nc2ccccc2n1CCOc1cccc2ccccc12)C1CCCCC1`, for which the activity change, negative = inhibition is -11.4% (inactive).
Turning to `O=C(CNC(=O)C1CCCCCC1)OC(C(=O)Nc1cc(C(F)(F)F)ccc1Cl)c1ccccc1` (centres undefined), the Potency is 7.08 µM (active).
As for `CCCn1c(SCC(=O)N2CC(=O)Nc3ccccc32)nc2ccccc21`, the Potency was 28.2 µM (active).
As for `Cc1ccccc1OCC(=O)NCC(=O)OCc1cccc2ccccc12`, the activity change, negative = inhibition was -2.79% (inactive).
On the same count and under the same terms, to `Cc1ccc2cc(CN(Cc3ccco3)Cc3nnnn3Cc3ccco3)c(=O)[nH]c2c1` belongs -10.1% (inactive).
On to `O=C(NCCc1nc2ccccc2n1CCOc1ccccc1)C1CCCCC1`, for which the Potency is 0.794 µM (active).
The same measure, in the same setting: to `CCn1cnc2c(Nc3cccc(Cl)c3)nc(C#N)nc21` belongs 0.0141 µM (active); to `N#Cc1nc(NCCCCO)nc(Nc2ccccc2)n1`, 0.891 µM (active).
For `Cc1ccc2[nH]c(=O)c(CN(Cc3ccco3)Cc3nnnn3Cc3ccco3)cc2c1`, the activity change, negative = inhibition was -6.56% (inactive).
